Active and inactive are the calls of the source. Rule for the calls: active = hit-call score of the fitted dose curve at least 0.9, where 1 is the maximum; inactive = score below 0.9.

A short description of one experiment: CEETOX_H295R_CORTISOL_noMTC: CeeTox H295R High-throughput Steroidogenesis Assay for Cortisol, maximum tolerated concentration (MTC) filtered results only (AID 2283916). The note with it: actives raise or lower the signal. Put shortly:
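H295R adrenal cells were pre-stimulated 48 h with 10 uM forskolin, then exposed 48 h to test chemical in 0.1% DMSO. Medium cortisol was measured by MTBE extraction and HPLC-MS/MS; bidirectional fit versus DMSO, concentrations not MTC-filtered.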
Regarding `CC(C)c1ccc(O)c(C(C)C)c1`, the outcome was inactive.

By AC50 is commonly meant the concentration at which the activity in the assay is half-maximal. Regarding `N#Cc1ccc(C(c2ccc(C#N)cc2)n2cncn2)cc1`, the AC50 was 4.92 µM (active).

As for `COc1ccc(C(=O)/C(Br)=C\C(=O)O)cc1`, the AC50 was 50 µM (active).

Take `CCCCC1C(=O)N(c2ccccc2)N(c2ccccc2)C1=O`: the result was inactive.

As to `CCCC=C(C=O)CC`, the outcome was inactive.

`N#Cc1ccc(C2CCCc3cncn32)cc1` (stereo unspecified): the AC50 is 2.52 µM (active).

The nature of another experiment: CEETOX_H295R_CORTIC_noMTC: CeeTox H295R High-throughput Steroidogenesis Assay for Corticosterone (CORTIC), maximum tolerated concentration (MTC) filtered results only (AID 2283917). The note with it: actives raise or lower the signal. Put shortly:
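Forskolin-stimulated (10 uM, 48 h) H295R cells are dosed 48 h with chemical in DMSO (0.1% final); corticosterone change is quantified by HPLC-MS/MS and fitted bidirectionally against DMSO, unfiltered for MTT-derived MTC.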
For `CC(C)c1ccc(O)c(C(C)C)c1`, the AC50 is 31.2 µM (active).

For `N#Cc1ccc(C(c2ccc(C#N)cc2)n2cncn2)cc1`, the compound was classed as inactive.

As for `COc1ccc(C(=O)/C(Br)=C\C(=O)O)cc1`, the AC50 is 57.8 µM (active).

`CCCCC1C(=O)N(c2ccccc2)N(c2ccccc2)C1=O`: the compound was classed as inactive.

With `CCCC=C(C=O)CC`, the outcome was inactive.

Take `N#Cc1ccc(C2CCCc3cncn32)cc1` (stereo unspecified): the AC50 was 1.44 µM (active).

Another experiment is described as follows: CEETOX_H295R_DOC_noMTC: CeeTox H295R High-throughput Steroidogenesis Assay for DOC, maximum tolerated concentration (MTC) filtered results only (AID 2283918). The note with it: actives raise or lower the signal. Put shortly: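 H295R cells prestimulated 48 h with 10 uM forskolin, then exposed 48 h to test chemical (0.1% DMSO final). Medium 11-deoxycorticosterone extracted with MTBE, quantified by HPLC-MS/MS; bidirectional fit versus DMSO, concentrations not MTC-filtered.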
Consider `CC(C)c1ccc(O)c(C(C)C)c1`, for which the compound was classed as inactive.

Regarding `N#Cc1ccc(C(c2ccc(C#N)cc2)n2cncn2)cc1`, the result was inactive.

For the compound `COc1ccc(C(=O)/C(Br)=C\C(=O)O)cc1`, the AC50 is 13.6 µM (active).

Consider `CCCCC1C(=O)N(c2ccccc2)N(c2ccccc2)C1=O`, for which the compound was classed as inactive.

With `CCCC=C(C=O)CC`, the compound was called inactive.

Turning to `N#Cc1ccc(C2CCCc3cncn32)cc1` (stereo unspecified), the half-maximal activity concentration (AC50) was 1.98 µM (active).

Another experiment in a line: CEETOX_H295R_ESTRADIOL_noMTC: CeeTox H295R High-throughput Steroidogenesis Assay for Estradiol, maximum tolerated concentration (MTC) filtered results only (AID 2283919). The note with it: actives raise or lower the signal. In outline: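 Readout: dansyl-derivatized estradiol quantified by LC-MS/MS in medium from H295R cells dosed 48 h (0.1% DMSO) following 48 h forskolin (10 uM) prestimulation. Gain or loss of signal fitted against DMSO; no MTC filtering applied.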
Turning to `CC(C)c1ccc(O)c(C(C)C)c1`, the result was inactive.

With `N#Cc1ccc(C(c2ccc(C#N)cc2)n2cncn2)cc1`, the AC50 is 0.0183 µM (active).

Take `CCCC=C(C=O)CC`: the compound was classed as inactive.

Another experiment in a line: CEETOX_H295R_PROG_noMTC: CeeTox H295R High-throughput Steroidogenesis Assay for Progesterone (PROG), maximum tolerated concentration (MTC) filtered results only (AID 2283920). The note with it: actives raise or lower the signal. In outline:
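Progesterone synthesis in the human adrenal line H295R is measured by HPLC-MS/MS after 48 h chemical exposure following 48 h forskolin (10 uM) stimulation. Activity in either direction is fitted relative to DMSO.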
Regarding `CC(C)c1ccc(O)c(C(C)C)c1`, the compound was called inactive.

In the case of `N#Cc1ccc(C(c2ccc(C#N)cc2)n2cncn2)cc1`, the compound was classed as inactive.

As for `COc1ccc(C(=O)/C(Br)=C\C(=O)O)cc1`, the AC50 was 8.09 µM (active).

For the compound `CCCCC1C(=O)N(c2ccccc2)N(c2ccccc2)C1=O`, the AC50 is 38.7 µM (active).

For `CCCC=C(C=O)CC`, the compound was classed as inactive.

For the compound `N#Cc1ccc(C2CCCc3cncn32)cc1` (stereo unspecified), the outcome was inactive.

Another experiment in a line: CEETOX_H295R_ESTRONE_noMTC: CeeTox H295R High-throughput Steroidogenesis Assay for Estrone, maximum tolerated concentration (MTC) filtered results only (AID 2283921). The note with it: actives raise or lower the signal. Put shortly:
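Estrone in spent medium, quantified by tandem MS following dansyl chloride derivatization, after 48 h chemical exposure (0.1% DMSO) of forskolin-prestimulated (10 uM, 48 h) H295R cells; concentrations not MTC-filtered, bidirectional fit against DMSO.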
For `CC(C)c1ccc(O)c(C(C)C)c1`, the result was inactive.

For `N#Cc1ccc(C(c2ccc(C#N)cc2)n2cncn2)cc1`, the AC50 is 0.0263 µM (active).

In the case of `CCCCC1C(=O)N(c2ccccc2)N(c2ccccc2)C1=O`, the outcome was inactive.

As to `CCCC=C(C=O)CC`, the outcome was inactive.

The values are drawn from PubChem BioAssay (EPA / NIEHS).
